Among the targets are SIRT4; SLC20A1; SLC22A7; SLC25A25; SLC2A14; SLC2A7; SLC2A3; SLC29A3; SLC50A1; SLC7A11; SLCO4C1; SMYD3; SNX29; SQRDL; SRSF11; SSR4; ST6GAL2; STARD3; STARD3NL; STAP2; STARD13.
Common to all, as to experiment: pooled miR-30 sensor sort-seq; sequence = guide strand
Holding throughout (settings): shRNA
Note: reference of the scale not given here.

TGTAACTCTTTGACCTTCTCAG gave a sensor-assay potency score (higher = more potent) in the assay with SIRT4 of 0.0606.
Turning to TTGACTGAACTGGACAAGGTTC, in the assay with SLC20A1, the sensor-assay potency score (higher = more potent) was -0.668.
TAGAGTAGAAGCCATATTGGTG showed a sensor-assay potency score (higher = more potent) with SLC20A1 of -0.743.
In the assay with SLC22A7, ATGGCAAACATTACATAGCTGA came in with a sensor-assay potency score (higher = more potent) of -0.95.
For the sequence TTATTTACAGAATCCTCCCCAA, in the assay with SLC22A7, the sensor-assay potency score (higher = more potent) was -0.0957.
Turning to TATCTTGACTCCCAAGTCCCGC, the sensor-assay potency score (higher = more potent) in the assay with SLC25A25 was -1.03.
Still for that read-out and setting: the figure for TCCACTGTGAACTCATCCGGGA is -0.99.
As to TAGTGATTCTTTAATAACAAAG, the sensor-assay potency score (higher = more potent) with SLC2A14 was -1.67.
Take TTCATCTCCTTTCTGAATCAGG: in the assay with SLC2A7, the sensor-assay potency score (higher = more potent) was -0.693.
Turning to TTTATCTCCACAAATGTTTTGC, in the assay with SLC2A7, the sensor-assay potency score (higher = more potent) was 0.129.
In the assay with SLC2A3, TTATCCTTTAATAACAAAGAAA had a sensor-assay potency score (higher = more potent) of -1.62.
As for TAAATAGTAAGCAGCAGAGGGG, the sensor-assay potency score (higher = more potent) with SLC2A14 is -1.17.
Sequence TTGACGAAGAGTCCGACGGAAA had a sensor-assay potency score (higher = more potent) with SLC2A3 of -1.44.
Same read-out and setting: the figure for TTAGCTACTTTACACAGTCCCA is -1.12.
TATTTCTTCTTCAACTGTCTCA: the sensor-assay potency score (higher = more potent) with SLC29A3 was 0.0304.
TTATGATCGTCTCAGGAGCATT had a sensor-assay potency score (higher = more potent) in the assay with SLC2A14 of -1.97.
TTGTAGGATAGCAGGAAGGATG showed a sensor-assay potency score (higher = more potent) with SLC2A3 of -1.65.
With TCCCAGATCTATCTGCACCGTG, in the assay with SLC2A14, the sensor-assay potency score (higher = more potent) was -0.88.
On to TTCGTGAGCAGCACCTCAGAGG, for which the sensor-assay potency score (higher = more potent) in the assay with SLC2A14 was -0.817.
In the assay with SLC2A7, TAGTAGTTGATCGCATTGATGC showed a sensor-assay potency score (higher = more potent) of -1.14.
The sequence TCTGCTTAGCATTCTCCTCTTC displayed a sensor-assay potency score (higher = more potent) with SLC2A3 of 0.0393.
TTATGATCTTCTCAGGAGCATT: the sensor-assay potency score (higher = more potent) with SLC2A3 was -1.71.
In turn, TTAACAAAGAGTCCGACGGAAA returned a sensor-assay potency score (higher = more potent) in the assay with SLC2A14 of -1.6.
TTGACATGTTGTAAACAGGAAC returned a sensor-assay potency score (higher = more potent) with SLC29A3 of -1.02.
Take TCAGCATTTCAACTGACTCAGC: in the assay with SLC2A14, the sensor-assay potency score (higher = more potent) is -0.914.
TAAATCGCAGTGAGGAGGCAGA: the sensor-assay potency score (higher = more potent) in the assay with SLC2A7 was -0.695.
TTCTGAATCAGGGAGTAGCGGG: the sensor-assay potency score (higher = more potent) with SLC2A7 is -1.43.
Turning to TGATTCTTTAATAACAAAGAAA, the sensor-assay potency score (higher = more potent) in the assay with SLC2A14 is -1.69.
TTTCGTTGTAAAATGACTTGAA showed a sensor-assay potency score (higher = more potent) with SLC2A7 of 0.429.
Sequence TTACACAGTCCCATAAAGCAGC yielded a sensor-assay potency score (higher = more potent) with SLC2A3 of -0.688.
The sequence TTACACAGTCCCATAAGGCAGC returned a sensor-assay potency score (higher = more potent) with SLC2A14 of -0.403.
As for TGACTTGAAGACCTTGTGCGGC, the sensor-assay potency score (higher = more potent) with SLC2A7 is -0.691.
Consider AATTCCAATAACTATGCCCAGC, for which the sensor-assay potency score (higher = more potent) with SLC2A14 was -1.73.
Sequence TTTATGATCGTCTCAGGAGCAT gave a sensor-assay potency score (higher = more potent) with SLC2A14 of -0.333.
In the assay with SLC2A3, TAGGATAGCAGGAAGGATGGTA returned a sensor-assay potency score (higher = more potent) of 0.643.
Take TTACATATTGGGAGTGAGCGGC: in the assay with SLC2A7, the sensor-assay potency score (higher = more potent) is -0.256.
TTTGCTTGCATCTCGCTGTCAG came in with a sensor-assay potency score (higher = more potent) in the assay with SLC29A3 of 0.244.
In the assay with SLC2A7, TTTCTCTTGGCAAAAATGCGGT registered a sensor-assay potency score (higher = more potent) of -0.876.
For the sequence TAGCTACTTTACACAGTCCCAT, in the assay with SLC2A3, the sensor-assay potency score (higher = more potent) was -0.496.
As to TTGAAGACCTTGTGCGGCGTGT, in the assay with SLC2A7, the sensor-assay potency score (higher = more potent) is -0.139.
TCTGCCGCAGCTATCAACCAGC showed a sensor-assay potency score (higher = more potent) with SLC2A7 of -0.668.
Regarding ATAAATTCCTTTATGATCGTCT, the sensor-assay potency score (higher = more potent) in the assay with SLC2A14 is 0.823.
On to TTTGAAGAAGGTAAAAGCCAAG, for which the sensor-assay potency score (higher = more potent) in the assay with SLC2A3 is -1.07.
The same measure, in the same setting: the figure for TTCCAGATCTATCTGCACCGTG is 0.283.
As to TAGTTGATCGCATTGATGCCCG, the sensor-assay potency score (higher = more potent) with SLC2A7 is -0.411.
TTCTTTTCTGTTAATGAGCAAA: the sensor-assay potency score (higher = more potent) in the assay with SLC2A3 is -1.47.
Take TCGCATGTGCCTGAGGTCCGAG: the sensor-assay potency score (higher = more potent) with SLC50A1 was -1.22.
In the assay with SLC7A11, TTCAGTAACAAAGTTGAGGTAA gave a sensor-assay potency score (higher = more potent) of 0.0391.
TAATTAGCTGCATAACTCCAGG gave a sensor-assay potency score (higher = more potent) with SLC7A11 of -0.703.
TAATATTCAAGTATGCTGCTTC: the sensor-assay potency score (higher = more potent) with SLCO4C1 was 0.868.
In the assay with SLCO4C1, TTGAACTTCAATACTTTTCCTA came in with a sensor-assay potency score (higher = more potent) of 0.743.
TTTGTTAATATTTGACTCCAGA: the sensor-assay potency score (higher = more potent) in the assay with SMYD3 is -0.278.
In the assay with SNX29, TTCTGGAGCTGCTTTCTCCGTT yielded a sensor-assay potency score (higher = more potent) of -0.513.
TTGTCCTATCAAGTATTCCTGA: the sensor-assay potency score (higher = more potent) with SQRDL is -0.574.
In the assay with SRSF11, TTTGTCTTTATCTTTCTTCTTC yielded a sensor-assay potency score (higher = more potent) of 0.407.
On to TTGATCTTGAATGCCTTCTTTT, for which the sensor-assay potency score (higher = more potent) with SRSF11 is -0.673.
TCGAGTGACAGGGAATTGTTTT: the sensor-assay potency score (higher = more potent) in the assay with SSR4 is -0.927.
On the same count and under the same terms, the figure for TCTCAGTGGAAATGACAGCGTC is -0.63.
Regarding TTTATTCCCAACATCTTTCTCA, the sensor-assay potency score (higher = more potent) in the assay with ST6GAL2 was 0.384.
Same read-out and setting: the figure for AAAGTAGTCGTCATCCTCCGGG is 0.386.
Consider TTGTTCCACAGCACCATCCTCT, for which the sensor-assay potency score (higher = more potent) in the assay with STARD3 is -0.73.
Sequence TTAGCTGTTCAATAAAGCCAGC yielded a sensor-assay potency score (higher = more potent) in the assay with STARD3NL of -0.902.
Regarding TTGAGCTTCTCCACGTGCTGGA, the sensor-assay potency score (higher = more potent) with STAP2 is 0.441.
In the assay with STARD13, TTTGTAGTCGGGAACTTTCATC had a sensor-assay potency score (higher = more potent) of -0.697.
In the case of TTGTTCAACGTATTTAGTCGTC, the sensor-assay potency score (higher = more potent) with STARD13 is -0.155.
In turn, TGTCTTGTTCCACAGCACCATC came in with a sensor-assay potency score (higher = more potent) with STARD3 of -1.77.
In the case of TATAACTGAGCGTATTGCGGGA, the sensor-assay potency score (higher = more potent) with STARD13 was -0.462.
On to TAGAGGAAGCCACATCTTGGTT, for which the sensor-assay potency score (higher = more potent) with STAP2 is -1.31.
TTATTCTTCTCAAACTTCCAGT had a sensor-assay potency score (higher = more potent) with STARD3 of -0.167.
Regarding ATGAACTTTGGAACTGACCATG, the sensor-assay potency score (higher = more potent) with STARD13 was -1.26.
On to TTGAAATCCAGGAACCACGTCT, for which the sensor-assay potency score (higher = more potent) with STARD3NL worked out at 0.74.
Consider TTGACAATGAGGAATGCACTGG, for which, in the assay with STARD3, the sensor-assay potency score (higher = more potent) was 0.205.
Sequence TGAAGCATCCTGAACTATCAGG registered a sensor-assay potency score (higher = more potent) with STARD3NL of -0.809.
The same measure, in the same setting: the figure for TTTCTTCTTCTGCTTCTTGAGG is -0.759.
On to TTAGTCGTCTGCAAAGAGGTTC, for which the sensor-assay potency score (higher = more potent) in the assay with STARD13 is -0.341.
Turning to TGACCTTTCAGGTCTATCCTGC, the sensor-assay potency score (higher = more potent) with STARD13 is 0.102.
For the sequence TTCCACATCGATCACGTACTTG, the sensor-assay potency score (higher = more potent) with STAP2 is -0.479.
For TATTACAATAAATAAATCTTTA, in the assay with STARD3NL, the sensor-assay potency score (higher = more potent) was -1.13.
In the case of TTTAAATCGAAAAACTGCCAGA, the sensor-assay potency score (higher = more potent) with STARD3NL was -0.348.
As for TTCATTATTCTTCTCAAACTTC, the sensor-assay potency score (higher = more potent) with STARD3 was -0.376.
In the assay with STAP2, TTCTTCTGTAGCTCTGCCGTCA registered a sensor-assay potency score (higher = more potent) of -0.496.
Sequence TAGTTCTCTTCCTGGTTCGGTA displayed a sensor-assay potency score (higher = more potent) with STAP2 of -0.765.
Same read-out and setting: the result for TTCTCATAGTCAACAGCTGGGC reads -0.883.
Regarding TTTTCTTCCCAGCAACTTCTTC, the sensor-assay potency score (higher = more potent) with STARD3 is -1.04.

(Values after the OligoGym collection.)
